PubChem BioAssay (Tox21)
Where “and” joins values, the source holds several entries; their conditions need not be identical. Equal values may be shown once. Records with an inconclusive call do not appear. Where a structure was tested more than once in an assay, its records may differ in their call. Calls of active or inactive are those of the source. Unless noted, calls come from the whole dose curve; as a rule, active = well fitted curve in the direction sought with a large enough effect in the repeat runs; inconclusive = weak or mixed curves; inactive = no such curve, though single readings can be large; an effect the other way counts as inactive or inconclusive.

Experiments:
[1] = qHTS assay to identify small molecule agonists of H2AX (AID 1224845; active = well fitted activation curve with a large enough effect in the signal ratio in the repeat runs, not every such curve was filed as active; the % refers to the signal ratio)
Outline: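 Wild-type CHO-K1 cells, plated overnight, exposed 3hr at 37C to 15 concentrations (0.76% DMSO final). Lysed, then HTRF anti-pH2AX (S139) cryptate and anti-H2AX-d2 antibodies, 24 hr room temperature; 665/620 nm emission read.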

[2] = qHTS assay to identify small molecule agonists of the hypoxia (HIF-1) signaling pathway (AID 1224846; active = well fitted activation curve with a large enough effect in the signal ratio in the repeat runs, not every such curve was filed as active; the % refers to the signal ratio)
Outline: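 Steps: seed ME-180 HRE-bla cells (2,000/well, 0.5% dialyzed FBS); incubate 5 hrs at 37C; pin-transfer compounds or DMSO; incubate 17 hrs; add LiveBLAzer B/G substrate CCF4-AM; measure reporter activation by FRET.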

[3] = qHTS assay to identify small molecule agonists of H2AX - cell viability counter screen (AID 1224847; calls by dose curve; note: top concentration of the series differs between compounds; nearly all actives have a fitted effect of over 30% in size)
Outline: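 Viability of CHO-K1 (wild type) cells after 3 hr compound exposure was measured by CellTiter-Glo luminescence.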

[4] = qHTS assay to identify small molecule antagonists of the estrogen related receptor (ERR) signaling pathway from Tox21 library (AID 1224848); note: nearly all actives have a fitted effect of over 50% in size; note: potency is the fitted concentration of half-maximal effect
Outline: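 Luminescent reporter read-out (ONE-Glo) from NTP's ERR cell line after 18 h treatment at 37 C with DMSO-dissolved Tox21 compounds; cells pre-plated 6 h beforehand at 2,000 per well.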

[5] = qHTS assay to identify small molecule agonists of the estrogen related receptor (ERR) signaling pathway from Tox21 library (AID 1224849; calls by dose curve; note: nearly all actives have a fitted effect of over 15% in size); conditions: ERR reporter cell line, ONE-Glo luciferase, 18 h
Outline: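 Agonist signal is luciferase luminescence from an ERR reporter cell line treated 18 h at 37 C with DMSO-dissolved compounds, read 30 min after ONE-Glo addition at room temperature.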

[6] = qHTS RealTime-Glo MT Cell Viability Assay in HepG2 cells - 24 hour (AID 1224867); note: nearly all actives have a fitted effect of over 50% in size
Outline: (§1)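 Viability was tracked continuously by NanoLuc luminescence from prosubstrate reduced by living HepG2 cells, at successive time points over 40 h of compound exposure. Cells with reagent were preincubated 5 h at 37 °C before compound addition.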

[7] = qHTS RealTime-Glo MT Cell Viability Assay in HEK293 cells - 32 hour (AID 1224868); note: nearly all actives have a fitted effect of over 50% in size; note: potency is the fitted concentration of half-maximal effect
Outline: (§2)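 Viability tracked continuously by luminescence as live cells reduce a prosubstrate for NanoLuc; HEK293 cells preincubated 5 h, compound-treated at 37 C, and read at 0, 8, 16, 24, 32 and 40 h.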

[8] = A CellTox Green Cytotoxicity Assay to monitor cytotoxicity in HEK293 cells - 0 hour (AID 1224869); note: nearly all actives have a fitted effect of over 50% in size
Outline: (§3)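 Cytotoxicity was tracked continuously in HEK293 cells by a DNA-binding dye excluded from viable cells. Compounds were transferred in DMSO 5 h after seeding; fluorescence was recorded at intervals up to 40 h.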

[9] = A CellTox Green Cytotoxicity Assay to monitor cytotoxicity in HEK293 cells - 40 hour (AID 1224871); note: nearly all actives have a fitted effect of over 45% in size
Outline: as §3

[10] = qHTS RealTime-Glo MT Cell Viability Assay in HepG2 cells - 8 hour (AID 1224873); note: nearly all actives have a fitted effect of over 55% in size
Outline: (§4)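 HepG2 cells (600/well) mixed with RealTime-Glo MT reagent, settled 5 h at 37 C/5% CO2 before compound addition. Nonlytic NanoLuc luminescence from viable-cell prosubstrate reduction read repeatedly during 40 h treatment at 37 C.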

[11] = qHTS RealTime-Glo MT Cell Viability Assay in HEK293 cells - 40 hour (AID 1224874); conditions: RealTime-Glo luminescence; max response: stronger effect = lower value; note: nearly all actives have a fitted effect of over 50% in size; note: potency is the fitted concentration of half-maximal effect
Outline: (§5)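 Nonlytic bioluminescent viability monitoring. HEK293 at 600 cells/well with reagent; 5 h settle; compound transfer by pintool; plates held at 37 C and read at set time points.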

[12] = A CellTox Green Cytotoxicity Assay to monitor cytotoxicity in HEK293 cells - 24 hour (AID 1224875); note: nearly all actives have a fitted effect of over 45% in size
Outline: as §3

[13] = A CellTox Green Cytotoxicity Assay to monitor cytotoxicity in HepG2 cells - 16 hour (AID 1224876); note: nearly all actives have a fitted effect of over 45% in size; note: potency is the fitted concentration of half-maximal effect
Outline: (§6)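 Real-time, homogeneous cytotoxicity readout: dead-cell DNA staining by CellTox Green in HepG2 monolayers, fluorescence measured at timed intervals up to 40 h of continuous compound exposure.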

[14] = qHTS RealTime-Glo MT Cell Viability Assay in HepG2 cells - 32 hour (AID 1224877); note: nearly all actives have a fitted effect of over 55% in size
Outline: as §1

[15] = A CellTox Green Cytotoxicity Assay to monitor cytotoxicity in HepG2 cells - 24 hour (AID 1224878); note: nearly all actives have a fitted effect of over 45% in size; note: potency is the fitted concentration of half-maximal effect
Outline: as §6

[16] = A CellTox Green Cytotoxicity Assay to monitor cytotoxicity in HepG2 cells - 40 hour (AID 1224879); note: nearly all actives have a fitted effect of over 40% in size; note: potency is the fitted concentration of half-maximal effect
Outline: as §6

[17] = qHTS RealTime-Glo MT Cell Viability Assay in HEK293 cells - 0 hour (AID 1224880)
Outline: as §5

[18] = A CellTox Green Cytotoxicity Assay to monitor cytotoxicity in HEK293 cells - 32 hour (AID 1224881); note: nearly all actives have a fitted effect of over 40% in size
Outline: as §3

[19] = qHTS RealTime-Glo MT Cell Viability Assay in HEK293 cells - 16 hour (AID 1224872)
Outline: as §2

[20] = qHTS RealTime-Glo MT Cell Viability Assay in HepG2 cells - 40 hour (AID 1224870); note: nearly all actives have a fitted effect of over 50% in size
Outline: as §4
% is set by controls: 0 for no effect and ±100 for the full control effect.

O=C1Nc2ccc(Cl)cc2C(c2ccccc2)=NC1O (stereo unspecified)
inactive: Potency [1] | outcome [2] | Potency [3] | Potency [4] | activity change, positive = activation ([5]; at 92.4 µM (top of the series)) -20.3% and -12.2% | Potency [6] | Potency [7] | Potency [8] | Potency [9] | Potency [10] | max response [11] -19.7% | Potency [12] | Potency [13] | Potency [14] | Potency [15] | Potency [16] | Potency [17] | Potency [18]

CC(C)Nc1nc(Cl)nc(NC(C)C)n1
inactive: Potency [1] | outcome [2] | Potency [3] | Potency [4] | activity change, positive = activation ([5]; at 92.4 µM (top of the series)) 1.71% and -9.11% | Potency [6] | Potency [7] | Potency [9] | Potency [19] | Potency [10] | max response [11] -12.4% and -17.3% | Potency [12] | Potency [13] | Potency [14] | Potency [15] | Potency [16] | Potency [17] | Potency [18]

CN(C)P(=O)(N(C)C)N(C)C
inactive: Potency [1] | outcome [2] | Potency [3] | Potency [4] | activity change, positive = activation ([5]; at 92.4 µM (top of the series)) 5.26% and 10.2% | Potency [6] | Potency [7] | Potency [8] | Potency [9] | Potency [19] | Potency [10] | max response [11] 3.42% and 6.93% | Potency [12] | Potency [13] | Potency [14] | Potency [15] | Potency [16] | Potency [17] | Potency [18]

ClCC(Cl)CCl
inactive: Potency [1] | outcome [2] | Potency [3] | Potency [4] | activity change, positive = activation ([5]; at 92.4 µM (top of the series)) 8.78% and 5.09% | Potency [6] | Potency [7] | Potency [20] | Potency [9] | Potency [19] | Potency [10] | max response [11] 3.83% and -1.84% | Potency [12] | Potency [13] | Potency [14] | Potency [15] | Potency [16] | Potency [17]

C[N+](C)(C)C
inactive: Potency [1] | outcome [2] | Potency [3] | Potency [6] | Potency [7] | Potency [8] | Potency [9] | Potency [19] | Potency [10] | max response [11] 4.13% and -0.266% | Potency [12] | Potency [13] | Potency [14] | Potency [15] | Potency [16] | Potency [17] | Potency [18]

Cn1c(-c2ccccc2)cc(-c2ccccc2)[n+]1C
active: Potency [4] 17.2 µM and 21.7 µM | Potency [7] 8.69 µM and 24.5 µM | Potency [11] 9.75 µM and 21.9 µM
inactive: Potency [1] | outcome [2] | Potency [3] | activity change, positive = activation ([5]; at 92.4 µM (top of the series)) -54.1% and -52.6% | Potency [6] | Potency [20] | Potency [9] | Potency [10] | Potency [12] | Potency [13] | Potency [14] | Potency [15] | Potency [16] | Potency [17] | Potency [18]

N#CCCCCC#N
inactive: Potency [1] | outcome [2] | Potency [3] | Potency [4] | activity change, positive = activation ([5]; at 92.4 µM (top of the series)) 8.89% and 3.44% | Potency [6] | Potency [7] | Potency [8] | Potency [20] | Potency [9] | Potency [19] | Potency [10] | max response [11] 1.71% and 10.7% | Potency [12] | Potency [13] | Potency [14] | Potency [15] | Potency [16] | Potency [17] | Potency [18]

O=C(O)c1nn(Cc2ccc(Cl)cc2Cl)c2ccccc12
inactive: Potency [1] | outcome [2] | Potency [3] | Potency [4] | activity change, positive = activation ([5]; at 42.5 µM (top of the series)) -5.39% | activity change, positive = activation ([5]; at 92.4 µM (top of the series)) -48% | Potency [6] | Potency [7] | Potency [8] | Potency [20] | Potency [9] | Potency [19] | Potency [10] | max response [11] -3.1% and 1.84% | Potency [12] | Potency [14] | Potency [17] | Potency [18]
inactive and 95.2 nM (active): Potency [13] | Potency [16]
inactive and 107 nM (active): Potency [15]

ClC(Cl)=C(Cl)C(Cl)=C(Cl)Cl
inactive: Potency [1] | outcome [2] | Potency [3] | Potency [6] | Potency [7] | Potency [8] | Potency [9] | Potency [19] | Potency [10] | max response [11] 3.65% and 8.28% | Potency [12] | Potency [13] | Potency [14] | Potency [15] | Potency [16] | Potency [17] | Potency [18]

CC1=C(C(=O)Nc2ccccc2)SCCO1
inactive: Potency [1] | outcome [2] | Potency [3] | activity change, positive = activation ([5]; at 92.4 µM (top of the series)) -23.3% and -26.7% | Potency [6] | Potency [7] | Potency [20] | Potency [9] | Potency [19] | Potency [10] | max response [11] -20.6% and -17.9% | Potency [12] | Potency [13] | Potency [14] | Potency [15] | Potency [16] | Potency [17]

CNC(=O)Oc1cccc2c1OC(C)(C)C2
inactive: Potency [1] | outcome [2] | Potency [3] | Potency [4] | activity change, positive = activation ([5]; at 92.4 µM (top of the series)) 3.12% and 1.27% | Potency [6] | Potency [7] | Potency [8] | Potency [9] | Potency [19] | Potency [10] | max response [11] -0.656% and 0.539% | Potency [12] | Potency [13] | Potency [14] | Potency [15] | Potency [16] | Potency [17]
